Laboratory results: PubChem BioAssay (Tox21)
“And” between values parts separate entries of the source, which are not always exact repeats. Identical values can stand only once. The source made the active and inactive calls. Unless noted, calls come from the whole dose curve; as a rule, active = well fitted curve in the direction sought with a large enough effect in the repeat runs; inconclusive = weak or mixed curves; inactive = no such curve, though single readings can be large; an effect the other way counts as inactive or inconclusive.

Legend:
[1] = qHTS assay for small molecules that induce genotoxicity in human embryonic kidney cells expressing luciferase-tagged ATAD5 (AID 651632); note: nearly all actives have a fitted effect of over 15% in size; note: potency is the fitted concentration of half-maximal effect
Procedure, shortened: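 Quantitative HTS in HEK293T expressing luciferase-tagged ATAD5, whose levels rise upon DNA damage. Exposure ran 16 hr at 37C and 5% CO2, with luminescence read 30 min after Amplite addition at room temperature.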

[2] = qHTS assay for small molecule agonists of the p53 signaling pathway - cell viability (AID 651633; calls by dose curve; note: nearly all actives have a fitted effect of over 30% in size; note: potency is the fitted concentration of half-maximal effect)
Procedure, shortened: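 p53RE-bla cells were treated with compound for 16 hours at 37 C. Cytotoxicity was then measured as CellTiter-Glo luminescence after 30 min at room temperature.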

[3] = qHTS assay for small molecules that induce genotoxicity in human embryonic kidney cells expressing luciferase-tagged ATAD5 - cell viability (AID 651634; calls by dose curve; note: nearly all actives have a fitted effect of over 25% in size; note: potency is the fitted concentration of half-maximal effect)
Procedure, shortened: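 After 15.5 hr incubation with compound at 37C, 5% CO2, HEK293T ATAD5-luciferase cells received CellTiter-Fluor reagent; fluorescence intensity was quantified following 30 min at 37C.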

[4] = qHTS assay for small molecule disruptors of the mitochondrial membrane potential - cell viability (AID 720634; calls by dose curve; note: nearly all actives have a fitted effect of over 20% in size; note: potency is the fitted concentration of half-maximal effect)
Procedure, shortened: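 ATP-based luminescent viability readout (CellTiter-Glo, 30 min, room temperature) in HepG2 cells multiplexed with the m-MPI membrane potential dye; compound exposure lasted 1 hr at 37 C.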

[5] = qHTS assay to test for compound auto fluorescence at 590 nm (red) in HepG2 cells (AID 720674)
Procedure, shortened: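 Fluorescence at 590 nm emission following 540 nm excitation was recorded from HepG2 wells one hour after compound transfer, with DMSO-only wells as vehicle and Rose Bengal sodium equivalency as the scale.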

[6] = qHTS assay to test for compound auto fluorescence at 535 nm (green) in HepG2 cells (AID 720675)
[7] = qHTS assay to test for compound auto fluorescence at 460 nm (blue) in HEK293 cells (AID 720678)
Procedure, shortened: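 HEK293, 2,000 cells/well, 10% dialyzed FBS; attach 4-5 hr 37C; pin compound or DMSO; o/n 37C/5% CO2; fluorescence 405/460 nm; triamterene-equivalent units.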

[8] = qHTS assay to test for compound auto fluorescence at 590 nm (red) in HEK293 cells (AID 720679)
Procedure, shortened: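 Intensity at 540nm excitation and 590nm emission is reported as Rose Bengal sodium-equivalent autofluorescence. Measurements followed overnight exposure (37C, 5% CO2) of HEK293 cells, 2,000 per well, to 23 nL compound.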

[9] = qHTS assay to test for compound auto fluorescence at 535 nm (green) in HEK293 cells (AID 720680)
[10] = qHTS assay to test for compound auto fluorescence at 460 nm (blue) in HEK293 cell free culture (AID 720681)
Procedure, shortened: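 Compounds were added to cell-free DMEM with 10% FBS and fluorescence read directly. The blue channel used 405 nm excitation and 460 nm emission, with triamterene as the reference fluorophore.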

[11] = qHTS assay to test for compound auto fluorescence at 535 nm (green) in HEK293 cell free culture (AID 720682)
Procedure, shortened: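 Green-channel intensity (Ex/Em 485/535 nm) was recorded from compound-treated wells containing only DMEM with 10% FBS. Fluorescein provided the equivalency standard.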

[12] = qHTS assay to test for compound auto fluorescence at 590 nm (red) in HEK293 cell free culture (AID 720683)
Procedure, shortened: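 Cell-free wells of DMEM with 10% FBS received compound, and intrinsic fluorescence was read at excitation/emission 540/590 nm. Values expressed as equivalence to Rose Bengal sodium.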

[13] = qHTS assay to test for compound auto fluorescence at 590 nm (red) in HepG2 cell free culture (AID 720684)
Procedure, shortened: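 Rose Bengal sodium served as the reference for red signal. Test compounds were dispensed into serum-containing MEM (10% FBS) without cells, and plates were read at 540/590 nm.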

[14] = qHTS assay to test for compound auto fluorescence at 460 nm (blue) in HepG2 cell free culture (AID 720685)
Procedure, shortened: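 Cell-free plates of MEM plus 10% FBS received 23 nL compound or DMSO vehicle; blue-channel (405/460 nm) intensity scored against triamterene as reference fluorophore.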

[15] = qHTS assay to test for compound auto fluorescence at 535 nm (green) in HepG2 cell free culture (AID 720686)
[16] = qHTS assay to test for compound auto fluorescence at 460 nm (blue) in HepG2 cells (AID 720687)
Procedure, shortened: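 HepG2 cells in MEM with 10% FBS, attached overnight at 37 C, were exposed to compound or DMSO for 1 hr at 37 C, 5% CO2. Blue fluorescence was read at 405/460 nm, with triamterene as reference fluorophore.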

[17] = biological target: Glucocorticoid receptor (Homo sapiens) (UniProt P04150); experiment: qHTS assay to identify small molecule agonists of the glucocorticoid receptor (GR) signaling pathway (AID 720691; active = well fitted activation curve with a large enough effect in the signal ratio in the repeat runs, not every such curve was filed as active; inconclusive = weak or mixed curves, or effect the other way; inactive = no such curve, though single readings can be large or run the other way; the % refers to the signal ratio; note: potency is the fitted concentration of half-maximal effect)
Procedure, shortened: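 Cells: GR-bla HeLa, endogenous GR with stably integrated GRE-beta-lactamase reporter. Treatment 18 h, 37 C, compounds delivered in DMSO. Detection via LiveBLAzer B/G FRET substrate, 2 h RT, fluorescence intensity.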

[18] = biological target: Glucocorticoid receptor (Homo sapiens) (UniProt P04150); experiment: qHTS assay to identify small molecule antagonists of the glucocorticoid receptor (GR) signaling pathway (AID 720692; active = well fitted inhibition curve with a large enough effect in the signal ratio in the repeat runs, not every such curve was filed as active; inconclusive = weak or mixed curves, or effect the other way; inactive = no such curve, though single readings can be large or run the other way; the % refers to the signal ratio; note: potency is the fitted concentration of half-maximal effect)
Procedure, shortened: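 Quantitative HTS in antagonist format: HeLa cells expressing endogenous GR and a stably integrated GRE-bla reporter, stimulated with 5 nM dexamethasone (final) alongside test compounds for 18 h.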

[19] = qHTS assay for small molecule disruptors of the mitochondrial membrane potential (AID 720635); note: potency is the fitted concentration of half-maximal effect
Procedure, shortened: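 HepG2 cells exposed to compound 1 hr at 37C, then Mito-MPS dye 30 min. Ratio read of aggregate (540/590 nm) versus monomer (490/535 nm) fluorescence.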

Measured: Potency

Sequence of Glucocorticoid receptor (Homo sapiens) (P04150 whole entry, looked up): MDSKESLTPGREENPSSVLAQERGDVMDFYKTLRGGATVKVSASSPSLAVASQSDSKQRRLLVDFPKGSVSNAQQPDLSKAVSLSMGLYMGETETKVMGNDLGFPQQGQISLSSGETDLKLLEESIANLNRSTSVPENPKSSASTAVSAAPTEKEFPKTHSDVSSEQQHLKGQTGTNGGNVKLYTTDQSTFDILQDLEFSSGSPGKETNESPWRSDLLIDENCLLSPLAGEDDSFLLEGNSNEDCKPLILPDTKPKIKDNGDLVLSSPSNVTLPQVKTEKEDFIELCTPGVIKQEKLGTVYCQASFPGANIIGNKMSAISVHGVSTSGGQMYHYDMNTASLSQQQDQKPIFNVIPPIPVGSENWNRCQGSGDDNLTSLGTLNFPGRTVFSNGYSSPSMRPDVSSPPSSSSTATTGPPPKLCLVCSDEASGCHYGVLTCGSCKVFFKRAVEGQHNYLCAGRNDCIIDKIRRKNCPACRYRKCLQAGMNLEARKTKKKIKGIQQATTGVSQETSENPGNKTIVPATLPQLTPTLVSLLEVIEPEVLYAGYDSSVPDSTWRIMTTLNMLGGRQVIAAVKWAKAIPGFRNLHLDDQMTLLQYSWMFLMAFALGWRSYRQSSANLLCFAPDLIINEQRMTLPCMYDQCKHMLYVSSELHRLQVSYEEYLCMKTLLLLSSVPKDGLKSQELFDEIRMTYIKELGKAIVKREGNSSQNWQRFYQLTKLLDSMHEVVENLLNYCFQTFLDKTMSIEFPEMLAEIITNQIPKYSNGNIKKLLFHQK

CN(C)c1ccc(N=O)cc1
inactive: [5] | [6] | [7] | [8] | [9] | [10] | [11] | [12] | [13] | [14] | [15] | [16] | [17]
active: [1] 21.8 µM and 68.6 µM | [2] 21.8 µM | [3] 61.3 µM and 54.5 µM | [4] 17.3 µM and 48.6 µM | [18] 38.9 µM

CCC(C)(C)c1ccc(O)c(C(C)(C)CC)c1
inactive: [1] | [5] | [6] | [7] | [8] | [9] | [10] | [11] | [12] | [13] | [14] | [15] | [16]
active: [2] 21.4 µM and 27.3 µM | [3] 53.9 µM | [4] 6.04 µM | [19] 1.52 µM and 1.37 µM

NCCc1cc(O)c(O)cc1O
inactive: [1] | [2] | [3] | [4] | [19] | [5] | [6] | [7] | [8] | [9] | [10] | [11] | [12] | [13] | [14] | [15] | [16] | [17] | [18]

O=C(N/N=C/c1ccc([N+](=O)[O-])o1)c1cc([N+](=O)[O-])cc([N+](=O)[O-])c1O
inactive: [1] | [4] | [5] | [6] | [7] | [8] | [9] | [10] | [11] | [12] | [13] | [14] | [15] | [16] | [17] | [18]
active: [2] 26.6 µM

C[CH2][Hg][S]c1ccccc1C(=O)O
inactive: [5] | [6] | [7] | [8] | [9] | [10] | [11] | [12] | [13] | [14] | [15] | [16]
active: [2] 3.35 µM and 2.43 µM | [3] 11.9 µM and 27.3 µM | [4] 13.3 µM and 15.4 µM | [19] 11.9 µM and 15.4 µM

CCC1(CCC(C)C)C(=O)NC(=O)NC1=O
inactive: [1] | [2] | [3] | [4] | [5] | [6] | [7] | [8] | [9] | [10] | [11] | [12] | [13] | [15] | [16]

Cc1cccc(C)c1NC1=NCCCS1
inactive: [1] | [2] | [3] | [4] | [5] | [6] | [7] | [8] | [9] | [10] | [11] | [12] | [13] | [15] | [16]

CN1C(=O)CN=C(c2ccccc2)c2cc([N+](=O)[O-])ccc21
inactive: [2] | [5] | [6] | [7] | [8] | [9] | [10] | [11] | [12] | [13] | [15] | [16]
active: [17] 0.338 µM [inconclusive]
